According to PubChem BioAssay (NCATS):
Records with an inconclusive call do not appear. Calls of active or inactive are those of the source. Unless noted, calls come from the whole dose curve; as a rule, active = well fitted curve in either direction with a large enough effect (not every such curve was filed as active); inconclusive = small, poorly fitted or top-dose-only effect, or another doubt; inactive = flat fitted curve, though single readings scatter.

Tests used:
[1] = target: Lysosomal acid glucosylceramidase (Homo sapiens) (UniProt P04062); experiment: Glucocerebrosidase-p2 (AID 348; in the data active = potency below about 10 µM; note: potency is the fitted concentration of half-maximal effect); details: purified GBA, blue fluorogenic substrate, 40 min
Procedure, shortened: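 Normal human glucocerebrosidase (0.2 nM) with blue fluorogenic substrate (80 uM final) in citrate/phosphate pH 5.9 with 10mM sodium taurocholate, 0.01% tween-20; 40 min RT, NaOH/glycine stop; fluorescence Ex 365/Em 440; AC50 from a titration from 0.6 nM upwards.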

[2] = AP1 Signaling Pathway (AID 357); details: ME-180 AP-1-bla reporter, EGF-induced, beta-lactamase ratio, 5 h; at 7.69 µM (top of the series) unless noted; note: % is set by controls: 0 for no effect and ±100 for the full control effect
Procedure, shortened: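 AP-1-bla ME-180 cells with beta-lactamase reporter under AP-1 response element, stimulated with EC50 EGF; compounds titrated, 5 hours at 37 degrees Celsius. CCF4 read at 460/530 nm ratio; positive and negative modulators judged by AC50.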

[3] = target: Cytochrome P450 1A2 (Homo sapiens) (UniProt P05177); experiment: p450-cyp1a2 (AID 410; calls by dose curve; note: potency is the fitted concentration of half-maximal effect;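 for activity change, negative = inhibition: -100% = full effect of reference inhibitor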); details: recombinant CYP1A2, luciferin-ME demethylation, luminescence; series mostly up to 11.4 µM
Procedure, shortened: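 Luminescent demethylation readout: Luciferin-ME (100uM, equal to Km) turned over by 20nM CYP1A2 for 60 min at room temperature after NADPH regeneration addition, following 10 min compound preincubation. Normalization used 57 uM furafylline as full inhibition.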

[4] = NFAT Signaling Pathway (AID 444); details: Jurkat NFAT-bla M1, carbachol, beta-lactamase ratio, 5 h; at 7.69 µM (top of the series) unless noted;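 note: carbachol stimulus at about its EC50 of 1 µM final; % is set by controls: 0 for no effect and ±100 for the full control effect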
Procedure, shortened: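 Jurkat cells with NFAT-driven β-lactamase reporter and co-expressed M1 receptor, stimulated with carbachol (final 1 uM, ~EC50), compound titration, 5 h at 37 °C. CCF4 loaded 1 h at RT; 460/530 nm ratio gave %activity and AC50.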

[5] = Stat Signaling Pathway (AID 446); details: ME-180 (cervical carcinoma) SIE beta-lactamase reporter, IL-6 stimulated, 5 h; at 7.69 µM (top of the series) unless noted;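 note: ME-180 cervical cancer cells given 40 pM IL-6 alongside compound; SIE-controlled beta-lactamase reporter measured as 460/530 nm FRET emission ratio; % is set by controls: 0 for no effect and ±100 for the full control effect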
Procedure, shortened: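 Compound effects on IL-6-induced STAT reporter activity were measured in ME-180 cells. After overnight culture, cells were co-treated with 40 pM IL-6 for 5 hrs before beta-lactamase substrate loading at room temperature.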

[6] = target: Glucocorticoid receptor (Homo sapiens) (UniProt P04150); experiment: GR-GFP Redistribution (AID 450;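 active = compounds whose dose series gives a full or clear partial fitted curve of increased nuclear translocation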; note: potency is the fitted concentration of half-maximal effect); details: U2OS GR-GFP nuclear translocation, laser cytometry, 2 h
[7] = target: Glucocorticoid receptor (Homo sapiens) (UniProt P04150); experiment: GR-EFC Redistribution (AID 451; calls by dose curve; note: potency is the fitted concentration of half-maximal effect); details: CHO-K1 GR-EFC translocation, beta-gal luminescence, 2 h
Procedure, shortened: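 CHO-K1 cells expressing nuclear EA and GR-ED fragments of b-gal; compounds titrated up to 46 uM final, 2 h at 37 C. GR nuclear translocation read as complemented b-gal luminescence after 1 h RT detection.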

[8] = target: Mitogen-activated protein kinase 10 (Mus musculus) (UniProt Q61831); experiment: JNK3 AlphaScreen Assay (AID 530); details: JNK3 lysate, c-Jun phosphorylation; series mostly up to 11.4 µM;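 note: kinase came from lysate of stimulated human HepG2 cells; signal reports phosphorylation of biotinylated GST-cJun 1-79 at Ser73 with 10 µM ATP; % is set by controls: 0 for no effect and ±100 for the full control effect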
Procedure, shortened: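 Activity was read by AlphaScreen after JNK3-containing HepG2 lysate (cytokine pre-activated) phosphorylated biotinylated GST-cJun with 10 uM ATP at room temperature. Phospho-Ser73 cJun antibody with Protein-A acceptor beads provided detection.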

[9] = target: 3',5'-cyclic-AMP phosphodiesterase 4B (Homo sapiens) (UniProt Q07343); experiment: qHTS Assay for Inhibitors of PDE-IV (AID 607; active = well fitted activation curve with a large enough effect in the main read-out, with a control signal flat, not every such curve was filed as active; note: % of control where 0% means no effect); details: HEK293 ACTOne CNG channel cells, membrane potential fluorescence; series mostly up to 22.9 µM
Procedure, shortened: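 ACTOne HEK293 cells carry a modified cAMP-gated CNG channel and express endogenous PDE4; plated 1000 cells/well, compounds up to 22.9 uM final. Membrane-potential dye fluorescence (ex 535/em 590) was read; parental cells received 10 uM forskolin + 100 uM RO 20-1724.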

Chain of 3',5'-cyclic-AMP phosphodiesterase 4B (Homo sapiens) (Q07343 whole entry, looked up): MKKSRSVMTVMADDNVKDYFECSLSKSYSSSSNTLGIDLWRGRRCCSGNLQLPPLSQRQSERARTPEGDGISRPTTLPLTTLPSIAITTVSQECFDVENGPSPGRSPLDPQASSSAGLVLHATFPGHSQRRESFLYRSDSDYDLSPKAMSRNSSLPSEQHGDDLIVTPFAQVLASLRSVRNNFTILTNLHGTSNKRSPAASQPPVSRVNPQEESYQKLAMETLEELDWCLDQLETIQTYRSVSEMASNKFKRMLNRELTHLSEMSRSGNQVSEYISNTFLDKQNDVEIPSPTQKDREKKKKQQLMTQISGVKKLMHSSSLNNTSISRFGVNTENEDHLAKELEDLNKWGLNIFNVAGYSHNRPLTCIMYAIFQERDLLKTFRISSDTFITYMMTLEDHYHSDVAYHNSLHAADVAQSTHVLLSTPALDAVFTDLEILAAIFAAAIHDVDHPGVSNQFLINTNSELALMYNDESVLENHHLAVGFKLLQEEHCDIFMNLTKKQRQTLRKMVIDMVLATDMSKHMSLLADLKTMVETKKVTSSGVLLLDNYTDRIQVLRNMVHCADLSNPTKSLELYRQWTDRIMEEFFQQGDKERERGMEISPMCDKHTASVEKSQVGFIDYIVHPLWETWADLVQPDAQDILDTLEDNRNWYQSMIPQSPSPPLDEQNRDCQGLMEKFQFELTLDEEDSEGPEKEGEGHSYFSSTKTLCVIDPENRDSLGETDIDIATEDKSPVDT
Chain of Lysosomal acid glucosylceramidase (Homo sapiens) (P04062 whole entry, looked up): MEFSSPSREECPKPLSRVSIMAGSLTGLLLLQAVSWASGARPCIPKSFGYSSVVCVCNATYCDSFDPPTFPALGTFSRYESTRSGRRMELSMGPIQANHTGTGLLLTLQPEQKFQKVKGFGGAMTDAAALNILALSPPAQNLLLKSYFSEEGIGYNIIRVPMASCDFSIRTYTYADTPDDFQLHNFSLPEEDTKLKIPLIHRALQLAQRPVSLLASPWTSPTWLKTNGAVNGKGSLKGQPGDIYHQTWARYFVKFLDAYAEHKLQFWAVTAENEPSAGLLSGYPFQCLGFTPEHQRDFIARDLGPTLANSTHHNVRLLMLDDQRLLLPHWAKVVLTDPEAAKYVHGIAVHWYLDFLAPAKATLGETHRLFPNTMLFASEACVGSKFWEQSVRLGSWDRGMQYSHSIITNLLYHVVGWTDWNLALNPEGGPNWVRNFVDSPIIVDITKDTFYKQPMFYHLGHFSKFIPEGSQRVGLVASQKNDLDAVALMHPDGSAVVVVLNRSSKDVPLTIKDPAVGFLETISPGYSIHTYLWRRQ
Chain of Cytochrome P450 1A2 (Homo sapiens) (P05177 whole entry, looked up): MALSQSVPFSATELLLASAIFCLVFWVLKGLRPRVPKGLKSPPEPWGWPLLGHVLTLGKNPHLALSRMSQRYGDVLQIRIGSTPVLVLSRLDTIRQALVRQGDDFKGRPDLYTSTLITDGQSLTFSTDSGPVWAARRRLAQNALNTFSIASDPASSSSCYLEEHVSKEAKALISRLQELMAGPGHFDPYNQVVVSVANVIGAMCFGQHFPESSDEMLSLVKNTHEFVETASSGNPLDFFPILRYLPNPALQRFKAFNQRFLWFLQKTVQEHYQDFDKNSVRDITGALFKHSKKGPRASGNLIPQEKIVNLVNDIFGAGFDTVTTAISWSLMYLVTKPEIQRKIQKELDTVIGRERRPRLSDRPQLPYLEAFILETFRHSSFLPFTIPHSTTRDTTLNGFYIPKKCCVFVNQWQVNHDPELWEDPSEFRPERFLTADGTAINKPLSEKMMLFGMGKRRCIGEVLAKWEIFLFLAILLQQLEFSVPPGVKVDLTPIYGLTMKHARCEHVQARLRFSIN
Chain of Glucocorticoid receptor (Homo sapiens) (P04150 whole entry, looked up, the tested form may be a part): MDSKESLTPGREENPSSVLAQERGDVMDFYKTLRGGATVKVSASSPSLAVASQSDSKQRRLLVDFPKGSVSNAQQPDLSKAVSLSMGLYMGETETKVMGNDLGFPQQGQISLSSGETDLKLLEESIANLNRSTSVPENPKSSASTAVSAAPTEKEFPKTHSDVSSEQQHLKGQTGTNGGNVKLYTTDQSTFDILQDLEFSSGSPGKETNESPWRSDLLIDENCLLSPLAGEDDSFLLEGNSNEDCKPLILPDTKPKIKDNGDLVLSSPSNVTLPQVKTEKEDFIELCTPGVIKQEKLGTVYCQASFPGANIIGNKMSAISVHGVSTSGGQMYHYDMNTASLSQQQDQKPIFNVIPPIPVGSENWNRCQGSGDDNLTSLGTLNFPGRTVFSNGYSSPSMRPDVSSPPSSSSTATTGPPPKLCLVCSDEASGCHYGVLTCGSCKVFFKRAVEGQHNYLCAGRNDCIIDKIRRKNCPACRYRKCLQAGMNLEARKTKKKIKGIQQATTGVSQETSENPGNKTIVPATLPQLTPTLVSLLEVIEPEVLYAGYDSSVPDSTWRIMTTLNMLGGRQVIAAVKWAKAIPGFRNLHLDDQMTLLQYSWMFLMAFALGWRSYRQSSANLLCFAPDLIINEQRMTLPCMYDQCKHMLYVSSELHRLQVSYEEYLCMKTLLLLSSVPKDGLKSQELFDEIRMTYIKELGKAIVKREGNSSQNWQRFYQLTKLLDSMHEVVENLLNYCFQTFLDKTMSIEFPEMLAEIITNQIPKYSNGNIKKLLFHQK

N#CCCSC(=S)[C@H]1CCCC1=N
active: Potency [3] 3.16 µM
inactive: Potency [1] > 11.4 µM | activity change, negative = inhibition [2] 13.5% | activity change, negative = inhibition [4] -9.46% | activity, negative = inhibition [5] -9.66% | Potency [6] > 46 µM | Potency [7] > 9.22 µM | Potency [8] | Potency [9]

Cc1cc(C)c(O)c(Cc2cccc(Cc3cc(C)cc(C)c3O)c2O)c1
inactive: Potency [1] > 11.4 µM | activity change, negative = inhibition [2] 0.471% | activity change, negative = inhibition [3] -14.7% [at 2.29 µM] | activity change, negative = inhibition [4] 11.9% | activity, negative = inhibition [5] 2.38% | Potency [6] > 46 µM | Potency [7] > 9.22 µM | Potency [8] | Potency [9]

Nc1nc2c(c(=O)[nH]1)CN(c1ccc(S(N)(=O)=O)cc1)CN2
inactive: Potency [1] > 11.4 µM | activity change, negative = inhibition [2] -2.56% | activity change, negative = inhibition [3] 8.8% [at 2.29 µM] | activity change, negative = inhibition [4] 12% | activity, negative = inhibition [5] 1.71% | Potency [6] > 46 µM | Potency [7] > 9.22 µM | Potency [8] | Potency [9]

C=CC[C@@H](C(=O)O)c1ccccc1
inactive: Potency [1] > 11.4 µM | activity change, negative = inhibition [2] 2.31% | Potency [3] | activity change, negative = inhibition [4] 9.16% | activity, negative = inhibition [5] 8.67% | Potency [6] > 46 µM | Potency [7] > 9.22 µM | Potency [8] | Potency [9]

CS[C@@H](CC(=O)O)C(=O)O
inactive: Potency [1] > 11.4 µM | activity change, negative = inhibition [2] 2.29% | Potency [3] | activity change, negative = inhibition [4] 3.57% | activity, negative = inhibition [5] 2.44% | Potency [6] > 46 µM | Potency [7] > 9.22 µM | Potency [8] | Potency [9]

N#C/C(=C\N1CCNC1=S)C(=O)c1ccc2ccccc2c1
active: Potency [3] 1.58 µM
inactive: Potency [1] > 11.4 µM | activity change, negative = inhibition [2] -19.2% | activity change, negative = inhibition [4] 5.58% | activity, negative = inhibition [5] -8.82% | Potency [6] > 46 µM | Potency [7] > 9.22 µM | Potency [8] | Potency [9]

Nc1ccn([C@@H]2O[C@H](COC(=O)C34CC5CC(CC(C5)C3)C4)[C@@H](O)[C@@H]2O)c(=O)n1
inactive: Potency [1] > 11.4 µM | activity change, negative = inhibition [2] 9.17% | activity change, negative = inhibition [3] -18.7% [at 2.29 µM] | activity change, negative = inhibition [4] 16.8% | activity, negative = inhibition [5] -0.882% | Potency [6] > 46 µM | Potency [7] > 9.22 µM | Potency [8] | Potency [9]

CC(C)(N=NC(C)(C)C1=NCCN1)C1=NCCN1
inactive: Potency [1] > 11.4 µM | activity change, negative = inhibition [2] 3.01% | Potency [3] | activity change, negative = inhibition [4] 7.08% | activity, negative = inhibition [5] 3.73% | Potency [6] > 46 µM | Potency [7] > 9.22 µM | Potency [8] | Potency [9]

CC(C)=C[C@H]1[C@@H](COC(=O)c2ccccc2Cl)C1(C)C
inactive: Potency [1] > 11.4 µM | activity change, negative = inhibition [2] 8.2% | activity change, negative = inhibition [4] 12.7% | activity, negative = inhibition [5] -1.06% | Potency [6] > 46 µM | Potency [7] > 9.22 µM | Potency [8] | Potency [9]
active: Potency [3] 3.98 µM

Cc1ccc(NC(=O)c2ccccc2C(=O)O)cc1C
active: Potency [3] 3.98 µM
inactive: Potency [1] > 11.4 µM | activity change, negative = inhibition [2] -1.74% | activity change, negative = inhibition [4] -27.9% | activity, negative = inhibition [5] -5.42% | Potency [6] > 46 µM | Potency [7] > 9.22 µM | Potency [8] | Potency [9]

O=C1COC(c2ccccc2O)=NN1CCCN1CCCC1
inactive: Potency [1] > 11.4 µM | activity change, negative = inhibition [2] 5.73% | Potency [3] | activity change, negative = inhibition [4] -11.6% | activity, negative = inhibition [5] 5.21% | Potency [6] > 46 µM | Potency [7] > 9.22 µM | Potency [8] | Potency [9]

O=C1CN2CCN(CC2)CC(=O)Nc2ccc(cc2)S(=O)(=O)c2ccc(cc2)NC(=O)CN2CCN(CC2)CC(=O)Nc2ccc(cc2)S(=O)(=O)c2ccc(cc2)N1
inactive: Potency [1] > 11.4 µM | activity change, negative = inhibition [2] 5.33% | Potency [3] | activity change, negative = inhibition [4] 5.58% | activity, negative = inhibition [5] 12.3% | Potency [6] > 46 µM | Potency [7] > 9.22 µM | Potency [8] | Potency [9]

Oc1ccc(Cl)cc1C=Nc1cnc2ccccc2c1
inactive: Potency [1] > 11.4 µM | activity change, negative = inhibition [2] 3.1% | activity change, negative = inhibition [3] -13.2% [at 2.29 µM] | activity change, negative = inhibition [4] 10.1% | activity, negative = inhibition [5] -10.7% | Potency [6] > 46 µM | Potency [7] > 9.22 µM | Potency [8] | Potency [9]

CN1CCN(c2nc3c(c(=O)n(C)c(=O)n3C)n2C)CC1
inactive: Potency [1] > 11.4 µM | activity change, negative = inhibition [2] -1.63% | activity change, negative = inhibition [3] -16.8% [at 2.29 µM] | activity change, negative = inhibition [4] 1.71% | activity, negative = inhibition [5] -1.51% | Potency [6] > 46 µM | Potency [7] > 9.22 µM | Potency [8] | Potency [9]
